From the supplement of paper PMC10849652
Targets with a hit are over-represented here; the source holds about 7,900 in all. About 0.6% of all pairs of compound and target were hits. Values without a mark were called inactive.

Tests used:
Test in all cases: log2 fold change, soluble protein after heating vs DMSO (PISA); higher = thermal stabilisation; K562 cells, 10 uM, 30 min; active = over 0.2 and 3.5 SD of the protein, either way, in both replicates (recomputed)
saracatinib = compound: CN1CCN(CCOc2cc(OC3CCOCC3)c3c(Nc4c(Cl)ccc5c4OCO5)ncnc3c2)CC1 [saracatinib]
How it was run: (§1)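 Values are thermal stability changes relative to control samples and are taken from duplicates. They are stated as log2 fold changes. Before quantification by TMTpro 16plex LC-MS/MS with equalised channel sums, K562 cells at 2×10^6 cells/mL were treated with 10 μM compound for 30 min, heated in aliquots for 3 min across 48°C-58°C, pooled, extracted in PBS with 0.5% NP-40 at 4°C, and centrifuged at 21,000xg for 90 min to give the soluble supernatant.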

sotrastaurin = compound: CN1CCN(c2nc(C3=C(c4c[nH]c5ccccc45)C(=O)NC3=O)c3ccccc3n2)CC1 [sotrastaurin]
How it was run: as §1

alvocidib = compound: CN1CC[C@H](c2c(O)cc(O)c3c(=O)cc(-c4ccccc4Cl)oc23)[C@H](O)C1 [alvocidib]
How it was run: as §1

Tubastatin A = compound: CN1CCc2c(c3ccccc3n2Cc2ccc(C(=O)NO)cc2)C1 [Tubastatin A]
How it was run: as §1

[1] = compound: CNC(=O)C1=CC=CC=C1NC2=NC(=NC=C2Cl)NC3=C(C=C(C=C3)N4CCOCC4)OC
How it was run: as §1

defactinib = compound: CNC(=O)c1ccc(Nc2ncc(C(F)(F)F)c(NCc3nccnc3N(C)S(C)(=O)=O)n2)cc1 [defactinib]
How it was run: as §1

rucaparib = compound: CNCc1ccc(-c2[nH]c3cc(F)cc4c3c2CCNC4=O)cc1 [rucaparib]
How it was run: as §1

[2] = compound: CNc1nc(-c2ccc3c(N)n[nH]c3c2)cc(N2C[C@@H](C(=O)NC3CCCCC3)CC[C@H]2C)n1
How it was run: as §1

encorafenib = compound: COC(=O)N[C@@H](C)CNc1nccc(-c2cn(C(C)C)nc2-c2cc(Cl)cc(NS(C)(=O)=O)c2F)n1 [encorafenib]
How it was run: as §1

[3] = compound: COC(=O)[C@H](CCSC)NC(=O)C1=C(C=C(C=C1)NC[C@H](CS)N)C2=CC=CC=C2
How it was run: as §1

[4] = compound: COC1=CC=C(C=C1)CN2C=CC3=C2C=C(C=C3)C(=O)NO
How it was run: as §1

filanesib = compound: CON(C)C(=O)N1N=C(c2cc(F)ccc2F)S[C@@]1(CCCN)c1ccccc1 [filanesib]
How it was run: as §1

zotarolimus = compound: CO[C@H]1C[C@@H]2CC[C@@H](C)[C@@](O)(O2)C(=O)C(=O)N2CCCC[C@H]2C(=O)O[C@H]([C@H](C)C[C@@H]2CC[C@H](n3cnnn3)[C@H](OC)C2)CC(=O)[C@H](C)/C=C(\C)[C@@H](O)[C@@H](OC)C(=O)[C@H](C)C[C@H](C)/C=C/C=C/C=C/1C [zotarolimus]
How it was run: as §1

idasanutlin = compound: COc1cc(C(=O)O)ccc1NC(=O)[C@@H]1N[C@@H](CC(C)(C)C)[C@](C#N)(c2ccc(Cl)cc2F)[C@H]1c1cccc(Cl)c1F [idasanutlin]
How it was run: as §1

alisertib = compound: COc1cc(Nc2ncc3c(n2)-c2ccc(Cl)cc2C(c2c(F)cccc2OC)=NC3)ccc1C(=O)O [alisertib]
How it was run: as §1

[5] = compound: COc1cc2nc(-c3cc(F)ccc3O)nc(N[C@@H]3CNC[C@H]3C(C)(C)O)c2cc1OC
How it was run: as §1

gefitinib = compound: COc1cc2ncnc(Nc3ccc(F)c(Cl)c3)c2cc1OCCCN1CCOCC1 [gefitinib]
How it was run: as §1

[6] = compound: COc1cccc2cc(-c3nc([C@H]4CC[C@H](C(=O)O)CC4)n4ncnc(N)c34)[nH]c12
How it was run: as §1

lapatinib = compound: CS(=O)(=O)CCNCc1ccc(-c2ccc3ncnc(Nc4ccc(OCc5cccc(F)c5)c(Cl)c4)c3c2)o1 [lapatinib]
How it was run: as §1

pictilisib = compound: CS(=O)(=O)N1CCN(Cc2cc3nc(-c4cccc5[nH]ncc45)nc(N4CCOCC4)c3s2)CC1 [pictilisib]
How it was run: as §1

UniProt P60033, sequence (P60033 whole entry, looked up): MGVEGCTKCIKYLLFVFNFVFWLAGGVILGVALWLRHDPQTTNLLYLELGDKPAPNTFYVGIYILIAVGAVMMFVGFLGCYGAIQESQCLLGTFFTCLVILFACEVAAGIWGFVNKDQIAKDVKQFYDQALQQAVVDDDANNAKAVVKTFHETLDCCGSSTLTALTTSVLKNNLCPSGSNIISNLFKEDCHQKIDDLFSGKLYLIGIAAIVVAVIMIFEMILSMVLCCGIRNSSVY
UniProt Q9Y6H1, sequence (Q9Y6H1 whole entry, looked up): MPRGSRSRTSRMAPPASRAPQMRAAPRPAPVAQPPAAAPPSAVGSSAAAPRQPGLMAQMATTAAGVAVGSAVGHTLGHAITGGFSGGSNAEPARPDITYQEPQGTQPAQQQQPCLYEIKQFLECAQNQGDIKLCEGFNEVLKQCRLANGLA
UniProt Q9NZN8, sequence (Q9NZN8 whole entry, looked up): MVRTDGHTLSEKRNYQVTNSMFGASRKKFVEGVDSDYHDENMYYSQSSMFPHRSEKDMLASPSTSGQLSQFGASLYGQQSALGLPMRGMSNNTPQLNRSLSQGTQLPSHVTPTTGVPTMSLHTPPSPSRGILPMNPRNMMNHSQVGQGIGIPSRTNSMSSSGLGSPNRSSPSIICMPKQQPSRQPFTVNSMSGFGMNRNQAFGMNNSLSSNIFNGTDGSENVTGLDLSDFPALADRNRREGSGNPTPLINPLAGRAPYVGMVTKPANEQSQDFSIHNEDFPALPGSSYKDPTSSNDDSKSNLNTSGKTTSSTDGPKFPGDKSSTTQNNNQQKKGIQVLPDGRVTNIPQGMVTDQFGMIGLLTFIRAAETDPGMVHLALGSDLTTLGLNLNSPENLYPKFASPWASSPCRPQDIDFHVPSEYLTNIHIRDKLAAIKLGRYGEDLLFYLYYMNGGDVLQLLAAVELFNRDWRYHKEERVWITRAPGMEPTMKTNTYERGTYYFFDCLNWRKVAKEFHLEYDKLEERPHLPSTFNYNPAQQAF
UniProt O15182, sequence (O15182 whole entry, looked up): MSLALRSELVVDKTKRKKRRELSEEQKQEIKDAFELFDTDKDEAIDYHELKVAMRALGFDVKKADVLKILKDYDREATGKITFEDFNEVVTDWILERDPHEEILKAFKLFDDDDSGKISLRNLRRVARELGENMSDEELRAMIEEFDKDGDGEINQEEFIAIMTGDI
UniProt O75909, sequence (O75909 whole entry, looked up): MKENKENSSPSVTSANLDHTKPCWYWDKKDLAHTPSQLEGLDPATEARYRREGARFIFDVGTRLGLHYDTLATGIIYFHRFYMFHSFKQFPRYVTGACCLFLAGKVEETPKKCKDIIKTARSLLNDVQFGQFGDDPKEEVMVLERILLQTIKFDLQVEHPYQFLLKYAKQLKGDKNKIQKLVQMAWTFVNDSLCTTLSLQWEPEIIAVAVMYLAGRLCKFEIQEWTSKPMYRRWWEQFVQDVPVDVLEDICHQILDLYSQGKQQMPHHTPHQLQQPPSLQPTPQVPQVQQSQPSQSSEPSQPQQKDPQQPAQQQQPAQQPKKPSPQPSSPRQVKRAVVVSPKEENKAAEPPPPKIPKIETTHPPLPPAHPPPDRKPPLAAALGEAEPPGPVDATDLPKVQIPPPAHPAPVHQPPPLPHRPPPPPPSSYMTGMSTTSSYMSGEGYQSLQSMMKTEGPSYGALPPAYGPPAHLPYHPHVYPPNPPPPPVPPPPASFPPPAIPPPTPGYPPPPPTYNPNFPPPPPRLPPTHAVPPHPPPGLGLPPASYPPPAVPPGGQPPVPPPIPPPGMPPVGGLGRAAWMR
UniProt P21964, sequence (P21964 whole entry, looked up): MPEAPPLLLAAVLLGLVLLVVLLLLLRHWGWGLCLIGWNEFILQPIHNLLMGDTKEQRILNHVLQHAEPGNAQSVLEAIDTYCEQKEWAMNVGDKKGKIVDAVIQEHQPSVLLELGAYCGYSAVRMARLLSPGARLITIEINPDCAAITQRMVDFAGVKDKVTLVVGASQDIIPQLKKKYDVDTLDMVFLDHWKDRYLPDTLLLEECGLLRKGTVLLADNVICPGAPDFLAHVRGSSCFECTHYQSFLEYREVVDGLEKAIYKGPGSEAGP
UniProt P45973, sequence (P45973 whole entry, looked up): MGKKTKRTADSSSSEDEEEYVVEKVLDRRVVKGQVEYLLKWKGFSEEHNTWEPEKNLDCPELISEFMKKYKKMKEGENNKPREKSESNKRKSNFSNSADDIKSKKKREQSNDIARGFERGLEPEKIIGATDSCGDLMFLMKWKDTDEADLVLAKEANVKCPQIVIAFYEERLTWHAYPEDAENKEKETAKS
UniProt Q00534, sequence (Q00534 whole entry, looked up): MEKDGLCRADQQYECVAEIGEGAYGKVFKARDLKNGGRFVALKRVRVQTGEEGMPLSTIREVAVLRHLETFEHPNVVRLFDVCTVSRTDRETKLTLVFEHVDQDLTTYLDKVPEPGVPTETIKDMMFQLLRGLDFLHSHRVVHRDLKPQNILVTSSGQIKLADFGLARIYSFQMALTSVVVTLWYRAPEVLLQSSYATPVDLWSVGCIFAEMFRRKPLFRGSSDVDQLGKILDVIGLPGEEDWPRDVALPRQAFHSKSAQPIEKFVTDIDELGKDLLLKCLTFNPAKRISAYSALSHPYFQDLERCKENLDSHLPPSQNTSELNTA
UniProt P50416, sequence (P50416 whole entry, looked up): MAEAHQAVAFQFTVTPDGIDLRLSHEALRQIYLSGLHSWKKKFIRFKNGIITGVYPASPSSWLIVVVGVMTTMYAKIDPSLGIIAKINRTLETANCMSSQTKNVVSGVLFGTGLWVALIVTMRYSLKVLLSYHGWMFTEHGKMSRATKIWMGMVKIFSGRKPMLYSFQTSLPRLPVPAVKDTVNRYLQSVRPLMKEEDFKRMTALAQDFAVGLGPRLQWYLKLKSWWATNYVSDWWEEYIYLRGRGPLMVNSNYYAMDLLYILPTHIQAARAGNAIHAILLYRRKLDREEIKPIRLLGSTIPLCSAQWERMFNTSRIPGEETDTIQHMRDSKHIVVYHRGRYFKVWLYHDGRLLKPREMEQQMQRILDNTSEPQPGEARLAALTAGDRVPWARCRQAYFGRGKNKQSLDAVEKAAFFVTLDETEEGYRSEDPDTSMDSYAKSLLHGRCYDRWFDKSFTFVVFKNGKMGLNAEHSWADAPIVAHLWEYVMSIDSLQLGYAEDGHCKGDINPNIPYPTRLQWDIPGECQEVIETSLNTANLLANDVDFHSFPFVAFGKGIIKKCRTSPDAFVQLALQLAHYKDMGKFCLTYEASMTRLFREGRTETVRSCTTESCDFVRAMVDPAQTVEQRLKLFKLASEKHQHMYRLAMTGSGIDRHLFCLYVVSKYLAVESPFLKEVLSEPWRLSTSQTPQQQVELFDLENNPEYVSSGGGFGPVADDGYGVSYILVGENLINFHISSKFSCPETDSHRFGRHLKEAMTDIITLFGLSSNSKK
UniProt Q9UNS2, sequence (Q9UNS2 whole entry, looked up): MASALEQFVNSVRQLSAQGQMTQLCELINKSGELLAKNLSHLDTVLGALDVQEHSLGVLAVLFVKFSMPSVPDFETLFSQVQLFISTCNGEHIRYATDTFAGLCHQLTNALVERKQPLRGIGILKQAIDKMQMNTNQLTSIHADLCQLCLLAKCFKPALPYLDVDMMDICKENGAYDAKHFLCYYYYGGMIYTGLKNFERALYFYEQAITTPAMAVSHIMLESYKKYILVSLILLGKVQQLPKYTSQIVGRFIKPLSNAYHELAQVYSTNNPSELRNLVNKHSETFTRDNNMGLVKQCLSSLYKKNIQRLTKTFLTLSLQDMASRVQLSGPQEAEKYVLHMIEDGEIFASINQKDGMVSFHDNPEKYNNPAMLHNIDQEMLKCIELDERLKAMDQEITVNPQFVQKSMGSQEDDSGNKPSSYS
UniProt Q12996, sequence (Q12996 whole entry, looked up): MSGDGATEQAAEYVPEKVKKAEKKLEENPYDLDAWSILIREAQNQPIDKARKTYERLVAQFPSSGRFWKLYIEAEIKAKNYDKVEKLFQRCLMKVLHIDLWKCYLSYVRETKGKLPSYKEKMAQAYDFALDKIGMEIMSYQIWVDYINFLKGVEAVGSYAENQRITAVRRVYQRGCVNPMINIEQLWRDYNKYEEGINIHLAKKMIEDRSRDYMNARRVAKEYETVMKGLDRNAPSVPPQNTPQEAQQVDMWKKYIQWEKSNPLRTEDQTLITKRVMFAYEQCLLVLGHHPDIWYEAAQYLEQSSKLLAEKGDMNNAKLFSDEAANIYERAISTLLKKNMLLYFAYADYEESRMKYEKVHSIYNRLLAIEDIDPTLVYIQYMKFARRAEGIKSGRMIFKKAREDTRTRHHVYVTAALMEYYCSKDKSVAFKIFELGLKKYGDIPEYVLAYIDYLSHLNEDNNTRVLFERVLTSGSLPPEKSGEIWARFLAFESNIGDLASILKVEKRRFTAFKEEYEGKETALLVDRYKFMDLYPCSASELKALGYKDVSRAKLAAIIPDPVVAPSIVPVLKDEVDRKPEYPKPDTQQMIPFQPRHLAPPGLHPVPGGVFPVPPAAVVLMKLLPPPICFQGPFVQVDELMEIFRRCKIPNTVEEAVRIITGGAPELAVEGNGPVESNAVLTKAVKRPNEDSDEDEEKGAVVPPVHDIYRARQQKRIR
UniProt P12277, sequence (P12277 whole entry, looked up): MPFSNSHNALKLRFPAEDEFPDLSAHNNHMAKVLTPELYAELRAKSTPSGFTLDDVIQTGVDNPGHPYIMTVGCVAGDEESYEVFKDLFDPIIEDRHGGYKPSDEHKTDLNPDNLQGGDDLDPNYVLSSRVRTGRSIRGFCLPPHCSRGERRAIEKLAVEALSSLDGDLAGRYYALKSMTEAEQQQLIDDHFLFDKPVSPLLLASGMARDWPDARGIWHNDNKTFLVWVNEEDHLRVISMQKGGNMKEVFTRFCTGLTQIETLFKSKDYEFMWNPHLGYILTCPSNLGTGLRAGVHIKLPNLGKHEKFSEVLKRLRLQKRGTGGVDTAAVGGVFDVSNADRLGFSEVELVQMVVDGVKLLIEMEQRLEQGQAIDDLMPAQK
UniProt P24311, sequence (P24311 whole entry, looked up): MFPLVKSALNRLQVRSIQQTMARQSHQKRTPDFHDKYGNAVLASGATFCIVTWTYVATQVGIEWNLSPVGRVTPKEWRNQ

Target	log2 fold change (saracatinib)	log2 fold change (sotrastaurin)	log2 fold change (alvocidib)	log2 fold change (Tubastatin A)	log2 fold change [1]	log2 fold change (defactinib)	log2 fold change (rucaparib)	log2 fold change [2]	log2 fold change (encorafenib)	log2 fold change [3]	log2 fold change [4]	log2 fold change (filanesib)	log2 fold change (zotarolimus)	log2 fold change (idasanutlin)	log2 fold change (alisertib)	log2 fold change [5]	log2 fold change (gefitinib)	log2 fold change [6]	log2 fold change (lapatinib)	log2 fold change (pictilisib)
CCNK isoform 4 (UniProt O75909)	-0.072	0.135	0.022	0.057	-0.147	0.043	0.066	-0.019	0.029	0.003	-0.067	0.177	0.163	0.061	-0.013	-0.021	-0.014	0.024	0.066	-0.033
CD81 (UniProt P60033)	0.163	0.103	0	-0.064	-0.029	-0.053	-0.152	0.207	0.199	0	-0.051	0.049	0.003	-0.014	-0.007	0.008	0.043	0.052	-0.032	0.138
CSTF3 (UniProt Q12996)	0.001	0.045	0.078	-0.08	0.043	0.173	0.088	-0.051	-0.022	0.002	-0.008	-0.041	-0.033	-0.087	-0.056	0.176	-0.005	0.022	-0.012	0.066
CHCHD2 (UniProt Q9Y6H1)	0	-0.031	0.027	-0.058	0.087	-0.002	-0.065	-0.049	-0.01	0.061	0.101	0.026	-0.024	-0.457 (active)	0.053	-0.002	-0.028	-0.155	-0.024	0.031
CKB (UniProt P12277)	-0.041	0.019	-0.089	-0.004	-0.016	-0.006	-0.059	0.043	0.015	-0.011	-0.031	-0.097	0.061	-0.047	-0.093	-0.007	0.002	0.01	0.016	0.022
CES2 isoform 4 (UniProt O00748)	0.04	0.196	0.065	0.115	0.247	-0.164	0.3	0.218	-0.145	0.044	-0.099	0.055	0.078	0.053	0.023	-0.044	0.03	-0.145	0.161	0.103
COX7B (UniProt P24311)	0.174	0.058	0.026	-0.087	0.059	0	-0.02	-0.049	-0.036	-0.073	0.112	0.028	-0.003	-0.012	0.038	-0.018	0.023	0.094	-0.009	-0.039
CETN3 (UniProt O15182)	-0.027	-0.022	0.013	0.015	0.128	-0.008	-0.006	-0.003	-0.021	0.082	-0.211	-0.026	0.041	0.068	-0.058	0.161	-0.001	0.072	-0.175	0.061
COMT (UniProt P21964)	-0.046	0.109	0.004	0.4 (active)	0.008	-0.006	-0.018	0.029	-0.039	-0.09	-0.097	-0.054	0.034	-0.093	0.009	0.15	0.043	0.004	-0.042	0.136
COPS3 (UniProt Q9UNS2)	-0.016	0.02	-0.019	-0.025	-0.021	-0.023	-0.037	-0.013	-0.003	0.033	0.12	-0.035	-0.004	-0.09	-0.012	0.008	-0.031	0.052	-0.015	-0.063
CBX5 (UniProt P45973)	-0.04	-0.001	-0.115	0.078	-0.026	-0.205	-0.022	0.043	0.009	-0.012	0.119	-0.046	0.029	-0.014	-0.062	0.003	0.024	0.022	0.019	0.106
CELF2 isoform 3 (UniProt O95319)	-0.011	0.076	0.036	-0.102	-0.034	0.098	0.125	-0.099	-0.041	-0.032	0.115	0.052	-0.035	-0.044	-0.122	0.1	-0.027	-0.006	0.032	0.051
CPT1A (UniProt P50416)	0.021	0.075	0.578 (active)	0.142	0.161	-0.087	0.054	0.148	0.069	-0.04	0.073	0.204	0.118	0.086	0.235	0.308	0.028	-0.151	0.1	0.257
CS (UniProt O75390)	-0.001	0.02	-0.074	-0.015	0.011	-0.069	0.022	-0.055	-0.042	-0.002	0.012	-0.172	0.011	-0.033	-0.013	-0.139	0.041	0.059	-0.027	0.099
CDK6 (UniProt Q00534)	0.002	-0.005	0.01	0.022	0.016	-0.029	0.065	-0.02	0.011	0.004	-0.012	0.037	0.021	-0.06	-0.051	0.036	0	-0.012	-0.019	0.015
CNOT2 (UniProt Q9NZN8)	-0.044	0.007	-0.071	-0.005	-0.006	-0.024	0.052	0	0.012	-0.021	-0.006	0.006	0.014	0.005	-0.01	0.021	0.017	-0.021	0.048	0.04
